The values that follow come from PubChem BioAssay (NCATS).

One assay deals with 3D7. Kind of assay: qHTS profiling for inhibitors of Plasmodium falciparum proliferation (AID 504749). Note: nearly all actives have a fitted effect of over 60% in size. Note: potency is the fitted concentration of half-maximal effect. The conditions noted are these: P. falciparum in erythrocytes, SYBR Green DNA, 72 h; series mostly up to 12.8 µM. The procedure, abridged:
(§1)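 SYBR Green fluorescence of parasite DNA, read after lysis and overnight dark incubation, measured growth over 72 h in erythrocyte culture at 0.3% parasitemia and 2.5% hematocrit. Data normalised to DMSO and 0.29 uM artemisinin, with plate-drift correction.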

In the next assay the test system is ATS189. Described as above. The conditions noted are these: P. falciparum in erythrocytes, SYBR Green DNA, 72 h; series mostly up to 12.8 µM. The procedure, abridged:
as §1

Another assay concerns ATS95. The assay is described as above. The following applies: P. falciparum in erythrocytes, SYBR Green DNA, 72 h; series mostly up to 12.8 µM. The procedure, abridged:
as §1

For the next assay, the system named is CP217. The description is as above. The following applies: P. falciparum in erythrocytes, SYBR Green DNA, 72 h; series mostly up to 12.8 µM. The procedure, abridged: as §1
The next assay relates to CP238. The assay is described as above. The following applies: P. falciparum in erythrocytes, SYBR Green DNA, 72 h; series mostly up to 12.8 µM. The procedure, abridged:
as §1

The next assay has as its system CP247. The description is as above. The conditions noted are these: P. falciparum in erythrocytes, SYBR Green DNA, 72 h; series mostly up to 12.8 µM. The procedure, abridged:
as §1

The test system of the next assay is CP250. The assay is described as above. The following applies: P. falciparum in erythrocytes, SYBR Green DNA, 72 h; series mostly up to 12.8 µM. The procedure, abridged: as §1
The subject of another assay is CP265. The description is as above. The conditions noted are these: P. falciparum in erythrocytes, SYBR Green DNA, 72 h; series mostly up to 12.8 µM. The procedure, abridged: as §1
Another assay has as its system CP305. Described as above. The conditions noted are these: P. falciparum in erythrocytes, SYBR Green DNA, 72 h; series mostly up to 12.8 µM. The procedure, abridged: as §1
In the next assay the test system is CP325. The description is as above. The following applies: P. falciparum in erythrocytes, SYBR Green DNA, 72 h; series mostly up to 12.8 µM. The procedure, abridged: as §1
The next assay deals with Dd2. The assay is described as above. The following applies: P. falciparum in erythrocytes, SYBR Green DNA, 72 h; series mostly up to 12.8 µM. The procedure, abridged:
as §1

Another assay deals with FAB9. The assay is described as above. The following applies: P. falciparum in erythrocytes, SYBR Green DNA, 72 h; series mostly up to 12.8 µM. The procedure, abridged: as §1
The subject of another assay is N140. The assay is described as above. The following applies: P. falciparum in erythrocytes, SYBR Green DNA, 72 h; series mostly up to 12.8 µM. The procedure, abridged: as §1
A further assay has as its system P93_24. The description is as above. The conditions noted are these: P. falciparum in erythrocytes, SYBR Green DNA, 72 h; series mostly up to 12.8 µM. The procedure, abridged: as §1
Another assay relates to PAD. Described as above. The conditions noted are these: P. falciparum in erythrocytes, SYBR Green DNA, 72 h; series mostly up to 12.8 µM. The procedure, abridged: as §1
The subject of a further assay is PC15. Described as above. The following applies: P. falciparum in erythrocytes, SYBR Green DNA, 72 h; series mostly up to 12.8 µM. The procedure, abridged:
as §1

For another assay, the system named is PC49. The assay is described as above. The following applies: P. falciparum in erythrocytes, SYBR Green DNA, 72 h; series mostly up to 12.8 µM. The procedure, abridged: as §1
For a further assay, the system named is TAB109. The description is as above. The following applies: P. falciparum in erythrocytes, SYBR Green DNA, 72 h; series mostly up to 12.8 µM. The procedure, abridged:
as §1

Assay [1] is described as follows: S16 Schwann cell PMP22 intronic element beta-lactamase assay (AID 624044; calls by dose curve; note: nearly all actives have a fitted effect of over 15% in size). The procedure, abridged:
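Beta-lactamase reporter under a PMP22 intronic regulatory element in stable S16 rat Schwann cells; 24 h compound exposure. 460 nm blue signal normalized between DMSO (0%) and potassium clavulanate, with 535 nm FRET tracking viability; curves classed by r2 and response.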

The test system of another assay is CP192. Briefly: qHTS profiling for inhibitors of Plasmodium falciparum proliferation (AID 504749). Note: nearly all actives have a fitted effect of over 60% in size. Note: potency is the fitted concentration of half-maximal effect. The conditions noted are these: P. falciparum in erythrocytes, SYBR Green DNA, 72 h; series mostly up to 12.8 µM. The procedure, abridged:
as §1
For orientation: qHTS replaces the single test concentration by a dilution series.

Inconclusive results are not listed. The source made the active and inactive calls. Unless noted, calls come from the whole dose curve; as a rule, active = well fitted inhibition curve with a large enough effect; inconclusive = small, poorly fitted or top-dose-only effect; inactive = flat fitted curve, though single readings scatter.

Regarding `COc1ccc([C@@H]2CC(=O)c3c(O)cc(O[C@H]4O[C@@H](CO[C@H]5O[C@@H](C)[C@@H](O)[C@@H](O)[C@@H]5O)[C@@H](O)[C@@H](O)[C@@H]4O)cc3O2)cc1O`, the Potency entry in the assay on 3D7, with ATS189, in the assay with ATS95, in the assay with CP217, in the assay with CP238 and with CP247 was “inactive” throughout. Further, the Potency entry with CP250, in the assay with CP265, with CP305, in the assay on CP325, in the assay with Dd2 and in the assay on FAB9 was “inactive” in each case. Also, the Potency result in the assay on N140, in the assay on P93_24, in the assay with PAD, in the assay with PC15, with PC49 and in the assay on TAB109 was “inactive” each time.
`O=C(NC[C@@H](O)CO)c1c(I)c(C(=O)NC[C@@H](O)CO)c(I)c(N(CCO)C(=O)CO)c1I`: the Potency result (in assay [1]; in the assay on 3D7; in the assay with ATS189; with ATS95; with CP192; with CP217) was “inactive” each time. For the same compound, the Potency entry in the assay with CP238, in the assay on CP247, in the assay with CP250, in the assay on CP265, in the assay with CP305 and in the assay with CP325 was “inactive” throughout. In addition, the Potency result in the assay with Dd2, in the assay on FAB9, in the assay with N140, in the assay with P93_24, with PAD and in the assay on PC15 was “inactive” each time. Also, the Potency entry with PC49 and in the assay with TAB109 was “inactive” throughout.
Regarding `CN1C(=O)C[C@H](c2ccccc2)C1=O`, the Potency entry (in assay [1]; in the assay on 3D7; in the assay on ATS189; in the assay with CP192; in the assay with CP217; with CP238) was “inactive” each time. For the same compound, the Potency entry with CP247, with CP250, in the assay on CP305, in the assay with CP325, with Dd2 and in the assay on FAB9 was “inactive” in each case. Further, the Potency entry in the assay on N140, with P93_24, in the assay with PAD, with PC15 and in the assay with PC49 was “inactive” each time. The Potency is 7.1 nM (active) in the assay on ATS95 and 5 nM (active) in the assay with TAB109.
As for `CC(C)(C)NC[C@H](O)COc1cccc2c1CCC(=O)N2`, the Potency entry (in assay [1]; with 3D7; with ATS189; in the assay on ATS95; in the assay with CP192; in the assay on CP217) was “inactive” each time. Besides, the Potency entry with CP238, with CP247, in the assay on CP250, in the assay with CP265, in the assay with CP305 and in the assay with CP325 was “inactive” in each case. The Potency entry in the assay on Dd2, with FAB9, with N140, in the assay on P93_24, in the assay on PAD and in the assay with PC15 was “inactive” in each case. In addition, the Potency entry with PC49 and in the assay on TAB109 was “inactive” in each case.
Turning to `O=C(Nc1ccccc1)OC[C@H](CN1CCCCC1)OC(=O)Nc1ccccc1`, the Potency result (in assay [1]; in the assay with 3D7; in the assay on ATS189; in the assay on ATS95; in the assay with CP192; in the assay with CP217) was “inactive” each time. Further, the Potency result in the assay on CP238, in the assay with CP247, in the assay on CP250, with CP265, in the assay on CP305 and in the assay with CP325 was “inactive” each time. For the same compound, the Potency entry in the assay on Dd2, in the assay with FAB9, with N140, with P93_24, with PAD and with PC15 was “inactive” throughout. Further, the Potency entry in the assay on PC49 and with TAB109 was “inactive” in each case.
On to `C[C@H](Oc1ccccc1)C(=O)N[C@@H]1C(=O)N2[C@@H]1SC(C)(C)[C@@H]2C(=O)O`, for which the Potency result (in [1]; with 3D7; in the assay with ATS189; in the assay with ATS95; in the assay with CP192; in the assay with CP217) was “inactive” in each case. In addition, the Potency entry with CP238, in the assay on CP247, in the assay on CP250, with CP265, in the assay on CP305 and in the assay on CP325 was “inactive” each time. In addition, the Potency result with Dd2, in the assay with FAB9, in the assay on N140, in the assay on P93_24, in the assay on PAD and with PC15 was “inactive” in each case. In addition, the Potency result in the assay on PC49 and in the assay with TAB109 was “inactive” each time.
In the case of `CS(=O)(=O)c1ccc([C@H](O)[C@H](CO)NC(=O)C(Cl)Cl)cc1`, the Potency result (in [1]; with 3D7; with ATS189; in the assay on ATS95; with CP192; in the assay on CP217) was “inactive” throughout. In addition, the Potency entry with CP238, in the assay on CP247, in the assay with CP250, in the assay on CP265, in the assay with FAB9 and in the assay with N140 was “inactive” in each case. Also, the Potency result in the assay on PAD, in the assay with PC15 and in the assay with PC49 was “inactive” each time.
Take `CO[C@H]1[C@@H](OC(N)=O)[C@H](O)[C@@H](Oc2ccc3c(O)c(NC(=O)c4ccc(O)c(CC=C(C)C)c4)c(=O)oc3c2C)OC1(C)C`: the Potency result in the assay with 3D7, in the assay with ATS189, in the assay on ATS95, in the assay with CP192, in the assay with CP217 and in the assay with CP238 was “inactive” each time. In addition, the Potency entry in the assay on CP247, in the assay on CP250, in the assay with CP265, in the assay on CP305, in the assay on CP325 and in the assay with Dd2 was “inactive” throughout. For the same compound, the Potency entry in the assay on FAB9, in the assay on N140, in the assay with P93_24, in the assay on PAD, in the assay with PC15 and with PC49 was “inactive” in each case. Also, in the assay on TAB109, the Potency result was “inactive”.
Regarding `CC[C@H](CO)NCCN[C@@H](CC)CO`, the Potency result (in assay [1]; with 3D7; in the assay with ATS189; in the assay with ATS95; in the assay on CP192; in the assay with CP217) was “inactive” each time. The Potency entry in the assay on CP238, with CP247, in the assay with CP250, in the assay on CP265, in the assay on CP305 and in the assay with CP325 was “inactive” throughout. Besides, the Potency entry with Dd2, in the assay with FAB9, in the assay with N140, in the assay on P93_24, in the assay on PAD and in the assay on PC15 was “inactive” in each case. Besides, the Potency entry in the assay on PC49 and in the assay on TAB109 was “inactive” throughout.
For `CC(=O)[C@@]1(O)CC[C@H]2[C@H]3C[C@@H](C)C4=CC(=O)C=C[C@]4(C)[C@@]3(F)[C@@H](O)C[C@]21C`, the Potency result (in assay [1]; in the assay on 3D7; in the assay with ATS189; with ATS95; with CP192; with CP217) was “inactive” in each case. Further, the Potency entry with CP238, in the assay with CP250, with CP265, with CP305, with CP325 and in the assay with Dd2 was “inactive” in each case. Further, the Potency result in the assay on FAB9, with N140, in the assay with P93_24, in the assay on PAD, in the assay with PC15 and in the assay with PC49 was “inactive” throughout. Further, the Potency result in the assay with TAB109 was “inactive”.
For `COc1cc2nc(N3CCN(C(=O)[C@@H]4CCCO4)CC3)nc(N)c2cc1OC`, the Potency entry (in assay [1]; with 3D7; with ATS189; with ATS95; in the assay with CP192; in the assay on CP217) was “inactive” each time. Further, the Potency result in the assay on CP238, in the assay with CP247, with CP250, with CP265, in the assay on CP305 and in the assay on CP325 was “inactive” in each case. For the same compound, the Potency result in the assay on Dd2, in the assay with FAB9, in the assay on N140, with P93_24, with PAD and in the assay on PC15 was “inactive” each time. The Potency result with PC49 and in the assay with TAB109 was “inactive” in each case.
As to `CC(=O)C[C@H](c1ccc([N+](=O)[O-])cc1)c1c(O)c2ccccc2oc1=O`, the Potency result (in [1]; with 3D7; in the assay on ATS189; in the assay with ATS95; in the assay with CP192; in the assay on CP217) was “inactive” throughout. Also, the Potency entry in the assay with CP238, in the assay on CP247, in the assay on CP250, with CP265, with CP305 and with CP325 was “inactive” throughout. Further, the Potency result in the assay with Dd2, in the assay with FAB9, in the assay on N140, with P93_24, in the assay on PAD and in the assay on PC15 was “inactive” throughout. The Potency result in the assay on PC49 and in the assay on TAB109 was “inactive” throughout.
